# Measured values from PubChem BioAssay (NCI).
# Compounds without any hit were thinned out: in the full panel of roughly 83,000, 20% have a hit.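 Values shown are percent growth following 48 h exposure of cells in 96-well plates to a single concentration of compound; below 10 was considered active.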 The source made the active and inactive calls.
# System: HCC-2998 colon
# Experiment: NCI-60 one-dose screen, 48 h (100 = growth as untreated, 0 = no growth, -100 = all killed)
# Conditions: 10 µM unless noted
row,SMILES,growth
1,CCOP1(=O)CC(C)=C(Cl)C(P(=O)(O)O)C1 (stereo not drawn),94.4% (inactive)
2,C=CCNC(=S)NNc1ccc([N+](=O)[O-])cn1,96.3% (inactive)
3,CCOC(=O)NNc1[nH]c(-c2ccc(OC)cc2)cc1C#N,39.1% (inactive)
4,O=C(CCl)NC1c2ccccc2Oc2ccccc21,111% (inactive)
5,O=C(N/N=C\c1ccc(Cl)cc1)C(=O)N/N=C\c1ccc(Cl)cc1,110% (inactive)
6,C=C(NC(=O)[C@H](C(C)C)N(C)c1cccc2[nH]ccc12)C(=O)OC,113% (inactive)
7,COc1ccc(NC(=O)/C=C(C)/C=C/C=C(C)/C=C/C2=C(C)CCCC2(C)C)cc1,97.9% (inactive)
8,O=C(/C=C1\C(=O)N(Cc2ccc([N+](=O)[O-])cc2)c2ccccc21)c1ccc(OCCN2CCCCC2)cc1,42.1% (inactive)
9,COc1cc(/C=C/C(=O)c2ccc(F)cc2)ccc1OCCCCOc1cc2c(cc1OC)C(=O)N1CCCC1C=N2 (stereo not drawn),-87.5% (active)
10,CCN(CC)CCNc1ncnc2c1cnn2-c1ccc(Cl)cc1,82.7% (inactive)
11,C/C(=C\c1ccc2ccccc2c1)[N+](=O)[O-],78.5% (inactive)
12,CC(=O)CC(=O)OC/C=C(/C)CCC=C(C)C,97.2% (inactive)
13,COc1cccc2c1nc1cccc(OC)c1[n+]2[O-],-47.5% (active)
14,CCCCCSc1ccc2nc(NC(=O)OCC)sc2c1,55% (inactive)
15,CCNc1nnc(COc2ccc(CNC(=O)CCCC/C=C/C(C)C)cc2OC)o1,103% (inactive)
16,CCCCCCCCCCN1CC2CCCCC2C1 (stereo not drawn),82.9% (inactive)
17,CCCCCCCCCCCCCCCC[n+]1cccc(C#N)c1,65.2% (inactive)
18,CCCCCCCCCCCCOC(=N)N(C)C,101% (inactive)
19,COC(=O)C(C(=O)OC)C(Br)C(Br)C(Br)c1ccccc1 (stereo not drawn),110% (inactive)
20,CCCCCCCCCC(C)NC(=O)CCl (stereo not drawn),103% (inactive)
21,CC1=C(C)C[C@]2(C(=O)O[C@H]3CCCC[C@@H]32)[S@](=O)C1,95% (inactive)
22,CCCCCCCCCC[N+](C)(C)N,98.5% (inactive)
23,COc1ccc(-c2nnc(SCC(=O)Nc3ccc(C(=O)/C=C/c4cc(OC)c(OC)c(OC)c4)cc3)n2-c2ccccc2)cc1OC,8.22% [100 µM] (active)
